Screens as filed in PubChem BioAssay.
RecA intein inh – Mtb RecA intein splicing inhibitors, primary screen, biochemical, fluorescence, HTS. cell-free RecA intein splicing. inhibition, % (test concentration not listed). 0.75% of 290,000 active; in the data active = inhibition above about 30%;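 note: 0% = vehicle wells and 100% = reference inhibitor control wells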
Target sequence (P9WHJ3 whole entry, looked up): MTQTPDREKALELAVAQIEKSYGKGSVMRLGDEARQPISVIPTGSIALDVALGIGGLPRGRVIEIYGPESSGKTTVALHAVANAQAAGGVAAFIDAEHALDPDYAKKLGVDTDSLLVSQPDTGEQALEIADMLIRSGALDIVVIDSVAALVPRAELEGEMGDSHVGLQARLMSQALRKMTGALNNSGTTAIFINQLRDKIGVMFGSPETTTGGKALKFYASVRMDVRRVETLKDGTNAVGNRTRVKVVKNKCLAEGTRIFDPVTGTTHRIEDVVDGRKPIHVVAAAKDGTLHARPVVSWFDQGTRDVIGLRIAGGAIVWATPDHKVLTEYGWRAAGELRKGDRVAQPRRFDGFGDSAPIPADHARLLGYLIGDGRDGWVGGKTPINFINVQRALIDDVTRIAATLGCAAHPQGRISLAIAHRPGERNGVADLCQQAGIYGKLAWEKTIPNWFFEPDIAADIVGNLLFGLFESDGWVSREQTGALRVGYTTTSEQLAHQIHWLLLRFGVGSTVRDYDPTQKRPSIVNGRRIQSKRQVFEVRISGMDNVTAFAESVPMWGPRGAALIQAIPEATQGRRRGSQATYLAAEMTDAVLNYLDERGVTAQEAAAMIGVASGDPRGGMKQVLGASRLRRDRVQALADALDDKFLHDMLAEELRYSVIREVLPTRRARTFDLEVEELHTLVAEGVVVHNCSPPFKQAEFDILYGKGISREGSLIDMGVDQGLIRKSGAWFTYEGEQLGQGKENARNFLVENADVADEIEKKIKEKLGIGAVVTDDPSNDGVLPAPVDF
Mtb FBA inh – Mtb FBA enzyme inhibitors, primary screen, biochemical, fluorescence, strain H37Rv; Fructose-bisphosphate aldolase (Mycobacterium tuberculosis (strain ATCC 25618 / H37Rv)), …; purified M. tuberculosis FBA, fluorescence read-out; inhibition, % at 1 µM; 2.3% of 360,000 active; AID 588726, 2011;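 note: 0% = vehicle and 100% = reference inhibitor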
GDH-TPI counter-1 – GDH-TPI coupling enzyme inhibitors, primary screen, artefact control for M. tuberculosis FBA inhibitor project, biochemical, absorbance, full deck | 1.2% of 360,000 active | inhibition, % at 4.8 µM | GDH-TPI coupled enzyme counterscreen, NADH absorbance; in the data active = inhibition above about 30%;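 note: 0% = DMSO wells and 100% = wells lacking the enzyme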
BJeLR viability – MLPCN primary cell-based screen for lethality selective to Ras in HRASV12 cells; BJeLR (HRASV12) viability, CellTiter-Glo ATP luminescence, 48 h; inhibition, % (concentration not given with the values); 0.17% of 300,000 active; AID 1554, 2009; in the data active = inhibition above about 50%
PrPC TRFRET – inhibitors of human cell surface prion protein PrPC, primary screen, cell-based, TR-FRET | TR-FRET read-out | 0.43% of 370,000 active | AID 720596, 2013 | inhibition, % at 13.8 µM; in the data active = inhibition above about 24%; note: 0% = median of the test wells and 100% = reference compound wells
Mtb FBA inh conf – M. tuberculosis aldolase blockers, biochemical, fluorescence, strain H37Rv, confirmation. shares compounds with Mtb FBA inh. inhibition, % at 1 µM. 78% of 5,600 active. AID 651616, 2012. purified M. tuberculosis FBA, fluorescence read-out;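 note: 0% = vehicle wells and 100% = reference inhibitor wells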
GDH-TPI counter-2 – GDH-TPI coupling enzyme inhibitors, artefact control for M. tuberculosis FBA inhibitor project, biochemical, fluorescence, high throughput | shares compounds with Mtb FBA inh | 81% of 5,600 active | inhibition, % at 1 µM | GDH-TPI coupled enzyme counterscreen | AID 652141, 2013; in the data active = inhibition above about 10%
The depositor's hits bear a star; . = no result shown; + = active, no number. Sampled rows, rich in hits. Any-hit rate of the full collection: about 4.2%. Cut-off read from the data, not from the text of the source, unless noted: active = inhibition above about 27%; inactive = the rest.

SMILES	RecA intein inh	Mtb FBA inh	GDH-TPI counter-1	BJeLR viability	PrPC TRFRET	Mtb FBA inh conf	GDH-TPI counter-2
COC(=O)[C@]12C[C@H](CC(=O)NCc3ccccc3)C(=O)N(CCC3=CCCCC3)C1=C[C@H](C1CCCC1)O[C@@H]2C	.	.	.	.	9	.	.
N=c1c2c(-c3ccccc3)c(-c3ccccc3)n(Cc3ccccc3)c2ncn1C1CCOCC1	.	.	.	.	-14	.	.
O=C(CNC(=O)C1CCCCC1)OCc1cc(=O)oc2ccc3ccccc3c12	-1	43*	10	6	-6	3	-3
Cc1ccnc(NC(=O)c2cc(S(=O)(=O)N3CCCCC3)ccc2Cl)c1	3	38*	9	5	12	92*	84*
O=C(N/N=C/C=C/c1ccccc1)NC1CCCCC1	0	68*	13	2	11	167*	145*
COc1ccc2[nH]c3c(NCCN(C(C)C)C(C)C)ncnc3c2c1	.	54*	2	.	-11	+	184*
COc1ccc(-c2nc3ccc(C)cn3c2Cc2cccc(Cl)c2)cc1OC	.	33*	.	.	6	107*	76*
O=c1c([N+](=O)[O-])c(Cl)c2ccccc2n1Cc1ccccc1	.	.	.	.	-1	.	.
CN(C)CCCNC(=O)C[C@H]1C[C@H](C(=O)N2CCCCC2)[C@@]2(C)c3[nH]c4cc(-c5ccco5)ccc4c3CCN2C1=O	.	34*	19	.	-6	41*	34*
COCCn1nnnc1C(c1ccccc1OC)N1CCN(c2ccccc2)CC1 (stereo not given)	1	40*	-2	-9	-1	60*	41*
O=C(O)CCN1C(=O)/C(=C\c2ccncc2)SC1=S	0	0	2	-9	12	.	.
COC(=O)[C@]12C[C@H](CC(=O)NCc3cccc4ccccc34)C(=O)N(Cc3ccco3)C1=C[C@H](C(C)C)O[C@@H]2C1CC1	.	.	.	.	7	.	.
COc1ccc(NC(=O)CSc2ncnc3scc(-c4ccc(C)cc4)c23)cc1OC	.	.	.	.	3	.	.
COc1ccc2cc(C#N)c(N3CCOCC3)nc2c1	-7	37*	5	-3	10	66*	63*
CN(Cc1ccccc1)S(=O)(=O)c1cccc(C(=O)OCc2cccc([N+](=O)[O-])c2)c1	.	.	.	.	4	.	.
CCCc1cc(=O)oc2cc(Oc3ncccn3)ccc12	-1	17	-11	5	-6	.	.
Cc1c(OCC(=O)NCCCN2CCOCC2)ccc2c1oc(=O)c1ccccc12	0	47*	7	-6	-1	98*	68*
Clc1ccc(/C=C/c2nc3ccccc3[nH]2)c(Cl)c1	7	63*	16	25	1	60*	44*
COCCNc1nnc(SC(C)C(=O)Nc2ccc(-c3nc4ccc(C)cc4s3)cc2)s1 (stereo not given)	1	40*	29	3	8	+	+
Cc1ccc(-c2nc(=S)c3c(n2CCN2CCOCC2)CC(C)(C)OC3)cc1	0	0	29	-4	7	.	.
c1ccc(-n2c(-c3cccs3)nc3nc4ccccc4nc32)cc1	-4	96*	1	2	-5	+	+
CCCCc1cc(=O)oc2cc(OCc3nn[nH]n3)ccc12	-3	35*	19	-4	-2	6	-1
C=CS(=O)(=O)N(C(=C)C(=O)OC)S(C)(=O)=O	.	.	.	.	-4	.	.
O=C(/C=C/c1ccccc1)NC(=S)Nc1ccccc1	2	27*	25	1	-1	6	-1
CN(C)C(=O)Oc1cccc(OCc2n(C)c3ccccc3[n+]2C)c1	-1	-3	-5	4	4	.	.
SMILES	RecA intein inh	Mtb FBA inh	GDH-TPI counter-1	BJeLR viability	PrPC TRFRET	Mtb FBA inh conf	GDH-TPI counter-2
O=C1NC(c2ccc(Br)cc2)Nc2ccccc21 (stereo not given)	-3	42*	10	2	2	102*	95*
CC(=O)N1CCC2(CC1)CC(=O)c1cc(OCC(=O)N3CCOCC3)ccc1O2	-14	70*	10	4	1	67*	67*
O=C(Nc1ccccc1C(=O)NCC1CC1)c1cccs1	.	.	.	.	-7	.	.
CCCCN1CCN(C(=O)Cn2c(=O)c3ccccc3n(CC)c2=O)CC1	.	.	.	.	-4	.	.
COc1cc2c(cc1O)C[C@H]1c3c(cc(O)c(OC)c3-2)CCN1C	.	47*	4	.	-13	32*	23*
COc1ccc(-c2cc(CNC(C)=O)on2)cc1	1	-5	-2	-5	-5	.	.
O=C(Nc1nccs1)c1cc2c(s1)-c1ccccc1OC2	-8	28*	27	-6	1	142*	116*
COC(=O)c1cc(-c2cc(F)cc(OC)c2)c(=O)n2c1CCC2	.	.	.	.	10	.	.
Fc1ccc(C2=NN(c3ccccc3)C(c3ccco3)C2)cc1 (stereo not given)	-2	48*	2	-1	-6	60*	48*
COc1ccc(-c2ccc(-c3noc(C)n3)c(OC)n2)cc1	2	74*	13	-3	2	93*	88*
CCOc1ccc2[nH]c3c(NCCOC)ncnc3c2c1	0	71*	-1	1	7	64*	48*
CC(Oc1ccc2c3c(c(=O)oc2c1)CCC3)C(=O)NCC1CCC(C(=O)O)CC1 (stereo not given)	1	21	14	-1	4	.	.
COc1ccccc1CCC(=O)Nc1ccc2c(c1)c(=O)n(C)n2-c1cccs1	.	1	8	.	7	.	.
O=C(Nc1ccc2c(c1)CCCN2C(=O)c1cccs1)c1c(F)cccc1Cl	7	99*	24	14	3	+	200*
COc1ccc(-c2cc(C(=O)N3CCCCC3)c3ccccc3n2)cc1OC	1	7	21	12	7	.	.
COc1cc(CN2CCC(n3nccc3NC(=O)CCCc3ccccc3)CC2)ccc1F	2	5	-4	5	-11	.	.
Cc1cc(Br)cn2c(Cc3ccccc3C(F)(F)F)c(-c3ccc(F)cc3)nc12	.	.	.	.	8	.	.
Oc1ccc(C2=NN(c3ccccc3)C(c3ccc(F)cc3)C2)cc1 (stereo not given)	19	101*	-7	3	12	165*	148*
CC1=C(C(=O)N2CCOCC2)C(c2ccccc2F)C2=C(CC(C)(C)CC2=O)N1 (stereo not given)	-8	55*	0	17	-3	84*	73*
CC(C)(C)N1Cc2nnn(Cc3ccccc3)c2-c2cc(N3CCCC3)ccc2S1(=O)=O	.	.	.	.	0	.	.
CC(N)=Nc1ccc([N+](=O)[O-])cc1	1	-1	7	3	-12	.	.
